The source of these data is PMC8384837, “Expanding the binding specificity for RNA recognition by a PUF domain”.

What all share (test): yeast three-hybrid, YBZ-1, SC-Leu-His + 0.5 mM 3-AT, 4 days
What all share (conditions): tags: N-Gal4 AD-HA kept; label: inside an RPR1-promoter hybrid RNA with tandem MS2 sites; ssRNA

In one test the target is PUM1 PUF domain R5-KAR (Homo sapiens, UniProt Q14671 828-1176, C1007K;R1008A;Q1011R). Put shortly:
(§1)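 Sequencing with Illumina followed PCR amplification of the repeat regions from transformants grown four days on SC-Leu (input) or SC-Leu-His + 0.5 mM 3-AT (selection). The transformants were strain YBZ-1 with a LexA–MS2 coat fusion and a HIS3 reporter, carrying Pumilio-1 PUF domain libraries and matching RNA elements. The interaction score is the log change in variant frequency from input to selection, computed in log2 with a pseudocount of 1 for absent variants.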

Another test deals with PUM1 PUF domain R5-KQS (Homo sapiens, UniProt Q14671 828-1176, C1007K;R1008Q;Q1011S). The procedure, abridged:
as §1

Another test addresses PUM1 PUF domain R5-RMC (Homo sapiens, UniProt Q14671 828-1176, C1007R;R1008M;Q1011C). The procedure, abridged:
as §1

The target of the next test is PUM1 PUF domain R5-PRD (Homo sapiens, UniProt Q14671 828-1176, C1007P;Q1011D). Put shortly:
as §1

The target of the next test is PUM1 PUF domain R5-TAR (Homo sapiens, UniProt Q14671 828-1176, C1007T;R1008A;Q1011R). The procedure, abridged:
as §1

In a further test the target is PUM1 PUF domain R3-WFG (Homo sapiens, UniProt Q14671 828-1176, C935W;R936F;Q939G). The procedure, abridged:
as §1

The target of the next test is PUM1 PUF domain R3-GFL (Homo sapiens, UniProt Q14671 828-1176, C935G;R936F;Q939L). Put shortly:
as §1

The target of a further test is PUM1 PUF domain R8-VYR (Homo sapiens, UniProt Q14671 828-1176, N1122V;Q1126R). The procedure, abridged: as §1
For a further test, the target named is PUM1 PUF domain R8-HFM (Homo sapiens, UniProt Q14671 828-1176, N1122H;Y1123F;Q1126M). The procedure, abridged: as §1
The target in another test is PUM1 PUF domain R5-EWF (Homo sapiens, UniProt Q14671 828-1176, C1007E;R1008W;Q1011F). The procedure, abridged: as §1
For a further test, the target named is T1, PUM1 PUF domain R6-KWL (Homo sapiens, UniProt Q14671 828-1176, N1043K;Y1044W;Q1047L).
T1 sequence: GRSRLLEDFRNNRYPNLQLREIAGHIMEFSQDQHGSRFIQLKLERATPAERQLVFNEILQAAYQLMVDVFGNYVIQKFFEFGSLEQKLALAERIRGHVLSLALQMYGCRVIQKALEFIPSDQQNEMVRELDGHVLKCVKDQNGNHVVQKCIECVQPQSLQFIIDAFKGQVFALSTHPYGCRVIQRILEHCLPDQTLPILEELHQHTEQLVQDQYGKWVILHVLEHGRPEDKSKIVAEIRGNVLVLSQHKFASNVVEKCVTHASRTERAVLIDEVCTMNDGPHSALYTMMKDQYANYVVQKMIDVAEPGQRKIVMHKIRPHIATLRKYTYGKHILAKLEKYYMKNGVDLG
The procedure, abridged:
as §1

The target of a further test is PUM1 PUF domain R7-DWE (Homo sapiens, UniProt Q14671 828-1176, S1079D;N1080W). The procedure, abridged: as §1
The target in another test is PUM1 PUF domain R3-AFP (Homo sapiens, UniProt Q14671 828-1176, C935A;R936F;Q939P). Put shortly:
as §1

For the next test, the target named is PUM1 PUF domain R3-VYD (Homo sapiens, UniProt Q14671 828-1176, C935V;R936Y;Q939D). Put shortly: as §1
A further test addresses PUM1 PUF domain R4-WGT (Homo sapiens, UniProt Q14671 828-1176, N971W;H972G;Q975T). Put shortly: as §1
In another test the target is PUM1 PUF domain R5-AFY (Homo sapiens, UniProt Q14671 828-1176, C1007A;R1008F;Q1011Y). Put shortly:
as §1

The target in a further test is PUM1 PUF domain R5-DQE (Homo sapiens, UniProt Q14671 828-1176, C1007D;R1008Q;Q1011E). Put shortly: as §1
The target of another test is PUM1 PUF domain R5-QVI (Homo sapiens, UniProt Q14671 828-1176, C1007Q;R1008V;Q1011I). The procedure, abridged: as §1
The target in another test is PUM1 PUF domain R2-AWY (Homo sapiens, UniProt Q14671 828-1176, N899A;Y900W;Q903Y). Put shortly:
as §1

For a further test, the target named is T2, PUM1 PUF domain R6-DWE (Homo sapiens, UniProt Q14671 828-1176, N1043D;Y1044W;Q1047E).
T2 sequence: T1 sequence with K216D, L220E
The procedure, abridged: as §1

Positions count from the first letter of the chain named.

“GGCUAGAACUAGUGGAUCCCCCGGCGCCCGGCGGCUCGAGCCCGGGUAAGUGUCAAUAGUCUGCAUGCCGCCGGGCGCCAUGCCUGCAGGUCGACUCUAGAAAACAUG”: the binding signal is 4.29 log2 enrichment (interaction score) with PUM1 PUF domain R5-KAR; 3.98 log2 enrichment (interaction score) in the test with PUM1 PUF domain R5-KQS; 3.26 log2 enrichment (interaction score) in the test with PUM1 PUF domain R5-RMC; 2.8 log2 enrichment (interaction score) in the test with PUM1 PUF domain R5-PRD; 5.36 log2 enrichment (interaction score) in the test with PUM1 PUF domain R5-TAR.
Regarding “GGCUAGAACUAGUGGAUCCCCCGGCGCCCGGCGGCUCGAGCCCGGGUAAGUGUAAUUAGUCUGCAUGCCGCCGGGCGCCAUGCCUGCAGGUCGACUCUAGAAAACAUG”, the figures for the binding signal in the test with PUM1 PUF domain R3-WFG and in the test with PUM1 PUF domain R3-GFL were 2.57 log2 enrichment (interaction score) and 2.59 log2 enrichment (interaction score), respectively.
“GGCUAGAACUAGUGGAUCCCCCGGCGCCCGGCGGCUCGAGCCCGGGUAAGCGUAAAUAGUCUGCAUGCCGCCGGGCGCCAUGCCUGCAGGUCGACUCUAGAAAACAUG”: the binding signal in the test with PUM1 PUF domain R8-VYR is 5.17 log2 enrichment (interaction score); with PUM1 PUF domain R8-HFM it was 2.95 log2 enrichment (interaction score).
Consider “GGCUAGAACUAGUGGAUCCCCCGGCGCCCGGCGGCUCGAGCCCGGGUAAGUGUUAAUAGUCUGCAUGCCGCCGGGCGCCAUGCCUGCAGGUCGACUCUAGAAAACAUG”, for which the binding signal is 2.72 log2 enrichment (interaction score) with PUM1 PUF domain R5-KAR; 3.15 log2 enrichment (interaction score) in the test with PUM1 PUF domain R5-EWF; 3.38 log2 enrichment (interaction score) in the test with PUM1 PUF domain R5-RMC; 3.07 log2 enrichment (interaction score) in the test with PUM1 PUF domain R5-PRD; 1.21 log2 enrichment (interaction score) with PUM1 PUF domain R5-TAR.
Turning to “GGCUAGAACUAGUGGAUCCCCCGGCGCCCGGCGGCUCGAGCCCGGGUAAGUGUAAAUAGUCUGCAUGCCGCCGGGCGCCAUGCCUGCAGGUCGACUCUAGAAAACAUG”, the binding signal with PUM1 PUF domain R6-KWL is 5.66 log2 enrichment (interaction score); with PUM1 PUF domain R7-DWE it was 2.44 log2 enrichment (interaction score); in the test with PUM1 PUF domain R5-KQS it was 0.39 log2 enrichment (interaction score); in the test with PUM1 PUF domain R8-VYR, 4.52 log2 enrichment (interaction score); in the test with PUM1 PUF domain R3-AFP, 5.95 log2 enrichment (interaction score); with PUM1 PUF domain R3-VYD, 6.46 log2 enrichment (interaction score). In addition, the binding signal in the test with PUM1 PUF domain R3-GFL is 4.38 log2 enrichment (interaction score); with PUM1 PUF domain R4-WGT, 3.43 log2 enrichment (interaction score); with PUM1 PUF domain R5-PRD, 3.41 log2 enrichment (interaction score); with PUM1 PUF domain R5-AFY, 2.38 log2 enrichment (interaction score).
As for “GGCUAGAACUAGUGGAUCCCCCGGCGCCCGGCGGCUCGAGCCCGGGUAAGUGUGAAUAGUCUGCAUGCCGCCGGGCGCCAUGCCUGCAGGUCGACUCUAGAAAACAUG”, the values for the binding signal in the test with PUM1 PUF domain R5-DQE and with PUM1 PUF domain R5-QVI were 3.83 log2 enrichment (interaction score) and 4.41 log2 enrichment (interaction score), respectively.
Regarding “GGCUAGAACUAGUGGAUCCCCCGGCGCCCGGCGGCUCGAGCCCGGGUAAGUGUACAUAGUCUGCAUGCCGCCGGGCGCCAUGCCUGCAGGUCGACUCUAGAAAACAUG”, the binding signal with PUM1 PUF domain R4-WGT was 2.69 log2 enrichment (interaction score).
For “GGCUAGAACUAGUGGAUCCCCCGGCGCCCGGCGGCUCGAGCCCGGGUAAGUGUAUAUAGUCUGCAUGCCGCCGGGCGCCAUGCCUGCAGGUCGACUCUAGAAAACAUG”, the binding signal with PUM1 PUF domain R4-WGT is 4.02 log2 enrichment (interaction score).
In the case of “GGCUAGAACUAGUGGAUCCCCCGGCGCCCGGCGGCUCGAGCCCGGGUAAGUGUAAAAAGUCUGCAUGCCGCCGGGCGCCAUGCCUGCAGGUCGACUCUAGAAAACAUG”, in the test with PUM1 PUF domain R2-AWY, the binding signal is 3.08 log2 enrichment (interaction score).
With “GGCUAGAACUAGUGGAUCCCCCGGCGCCCGGCGGCUCGAGCCCGGGUAAGUGUAAGUAGUCUGCAUGCCGCCGGGCGCCAUGCCUGCAGGUCGACUCUAGAAAACAUG”, the binding signal with PUM1 PUF domain R3-WFG was 2.77 log2 enrichment (interaction score).
Regarding “GGCUAGAACUAGUGGAUCCCCCGGCGCCCGGCGGCUCGAGCCCGGGUAAGUGAAAAUAGUCUGCAUGCCGCCGGGCGCCAUGCCUGCAGGUCGACUCUAGAAAACAUG”, the binding signal in the test with PUM1 PUF domain R6-DWE is 2.98 log2 enrichment (interaction score).
